Laboratory results taken from PubChem BioAssay (EPA / NIEHS).
Results filed as inconclusive are left out. Activity calls are given as the source filed them. Rule for the calls, unless noted: active = hit-call score of the fitted dose curve at least 0.9, where 1 is the maximum; inconclusive = response in the unintended direction; inactive = score below 0.9.

What was measured:
[1] = molecular target: mouse Estrogen Receptor alpha (Era), Esr1 (gene 13982) (UniProt P19785); assay: NVS_NR_mERa: NovaScreen (NVS) Nuclear Receptor Binding Assay for mouse Estrogen Receptor alpha (Era) (AID 2283378);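 note: hit means loss of bound radioligand signal relative to DMSO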
Summary of the method: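 Filter scintillation counts of bound radioligand, measured 18 h post-dose, gave the readout; decreased signal relative to DMSO controls indicated displacement from mouse Era. Primary screen ran in duplicate at 25 uM; active chemicals were retested across concentrations.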

[2] = molecular target: Estrogen receptor (Homo sapiens) (UniProt P03372); assay: OT_ERa_GFPERaERE_0480: Odyssey Thera (OT) 8-hour HeLa Transcription Induction Assay for Estrogen Receptor (AID 2283381; active = hit-call score of the fitted dose curve at least 0.9, where 1 is the maximum; inactive = score below 0.9)
Summary of the method: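 An 8 h HeLa transcription-induction format with a GFP reporter under ERE control, read by fluorescence microscopy; single endpoint fitted positively with DMSO as baseline.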

[3] = molecular target: Estrogen receptor (Homo sapiens) (UniProt P03372); assay: OT_ERa_GFPERaERE_0120: Odyssey Thera (OT) 2-hour HeLa Transcription Induction Assay for Estrogen Receptor (AID 2283382)
Summary of the method: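 Two-hour compound treatment of HeLa cells preceded microscopy imaging of an inducible fluorescent reporter. Image-based quantification gave one endpoint, analysed for signal increase relative to DMSO controls.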

[4] = molecular target: Bile acid receptor (Homo sapiens) (UniProt Q96RI1); assay: OT_FXR_FXRSRC1_0480: Odyssey Thera (OT) 8-hour HEK293T Protein-Complementation Assay for Farnesoid X receptor/SRC-1 Co-activator (AID 2283383)
Summary of the method: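 Readings were taken 8 h after dosing HEK293T cells in a split-reporter complementation format pairing FXR with SRC-1. Increased fluorescence relative to DMSO-treated wells defined activity.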

[5] = molecular target: Bile acid receptor (Homo sapiens) (UniProt Q96RI1); assay: OT_FXR_FXRSRC1_1440: Odyssey Thera (OT) 24-hour HEK293T Protein-Complementation Assay for Farnesoid X receptor/SRC-1 Co-activator (AID 2283384)
Summary of the method: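 Single endpoint, analysed for increased fluorescence against DMSO controls. HEK293T cells carrying FXR and SRC-1 linked to complementary reporter halves were exposed to chemicals for 24 h before reading.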

[6] = molecular target: Retinoic acid receptor RXR-alpha (Homo sapiens) (UniProt P19793); assay: OT_NURR1_NURR1RXRa_0480: Odyssey Thera (OT) 8-hour HEK293T Protein Complementation Assay for Nurr1/retinoid X receptor (RXR) (AID 2283385)
Summary of the method: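 Gain in fluorescent complementation signal over DMSO, measured 8 hours after chemical dosing of human kidney HEK293T cells, indicated enhanced Nurr1–RXRα association.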

[7] = molecular target: Retinoic acid receptor RXR-alpha (Homo sapiens) (UniProt P19793); assay: OT_NURR1_NURR1RXRa_1440: Odyssey Thera (OT) 24-hour HEK293T Protein Complementation Assay for Nurr1/retinoid X receptor (RXR) (AID 2283386)
Summary of the method: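 Cell-based binding reporter: HEK293T cells, 24 h exposure, fluorescence-detected fragment complementation, DMSO as baseline.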

[8] = molecular target: Peroxisome proliferator-activated receptor gamma (Homo sapiens) (UniProt P37231); assay: OT_PPARg_PPARgSRC1_0480: Odyssey Thera (OT) 8-hour Protein-Complementation Assay for Peroxisome Proliferator-activated Receptor Gamma / SRC-1 Co-activator (AID 2283387);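 note: nuclear to cytoplasmic split Venus YFP fluorescence ratio reporting PPARg SRC-1 interaction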
Summary of the method: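 Split-YFP (IFP1/IFP2) PPARg/SRC-1 reporter, HEK293T, 37 °C, 5% CO2; 8 h compound; formaldehyde fix + Draq5; high-content imaging, N/C ratio, ≥350 cells/image, positive direction vs DMSO.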

[9] = molecular target: Peroxisome proliferator-activated receptor gamma (Homo sapiens) (UniProt P37231); assay: OT_PPARg_PPARgSRC1_1440: Odyssey Thera (OT) 24-hour Protein-Complementation Assay for Peroxisome Proliferator-activated Receptor Gamma/ SRC-1 Co-activator (AID 2283388);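 note: nuclear to cytoplasmic ratio of reconstituted Venus YFP fluorescence in fixed imaged cells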
Summary of the method: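 Readout: nuclear-to-cytoplasmic 488 nm fluorescence ratio, ≥350 cells per image, 8 images per well, after 24 h compound exposure of HEK293T expressing PPARg/SRC-1 split-YFP fusions. Activity fitted in positive direction against DMSO.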

[10] = CEETOX_H295R_11DCORT: CeeTox H295R High-throughput Steroidogenesis Assay for 11-Deoxycortisol (11DCORT) (AID 2283432; active = hit-call score of the fitted dose curve at least 0.9, where 1 is the maximum; inactive = score below 0.9); conditions: actives raise or lower the signal
Summary of the method: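 Steroidogenesis in human H295R cells: 48 h chemical exposure after forskolin priming, 11-deoxycortisol measured by LC-MS/MS.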

[11] = CEETOX_H295R_OHPREG: CeeTox H295R High-throughput Steroidogenesis Assay for OH-Pregnenolone (OHPREG) (AID 2283434; active = hit-call score of the fitted dose curve at least 0.9, where 1 is the maximum; inactive = score below 0.9); conditions: actives raise or lower the signal
Summary of the method: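 Readout: HPLC-MS/MS of 17alpha-hydroxypregnenolone in medium after 48 h chemical exposure of H295R cells pretreated with forskolin. Values fitted bidirectionally relative to DMSO; chemicals reducing viability to 20–70% were retested after 10-fold dilution.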

[12] = CEETOX_H295R_CORTIC: CeeTox H295R High-throughput Steroidogenesis Assay for Corticosterone (CORTIC) (AID 2283437; active = hit-call score of the fitted dose curve at least 0.9, where 1 is the maximum; inactive = score below 0.9;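 note: corticosterone secreted into medium quantified by mass spectrometry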); conditions: actives raise or lower the signal
Summary of the method: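 Steps: seed H295R, adhere overnight; 10 uM forskolin 48 h; replace with chemical (0.1% DMSO) 48 h; extract medium with MTBE; quantify corticosterone by HPLC-MS/MS; score bidirectionally vs DMSO.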

[13] = CEETOX_H295R_CORTISOL: CeeTox H295R High-throughput Steroidogenesis Assay for Cortisol (AID 2283438; active = hit-call score of the fitted dose curve at least 0.9, where 1 is the maximum; inactive = score below 0.9;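 note: cortisol secreted into medium quantified by LC-MS/MS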); conditions: actives raise or lower the signal
Summary of the method: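 Steroidogenesis in H295R, per modified OECD 456: 48 h forskolin (10 uM), then 48 h exposure, 0.1% DMSO. Cortisol by extraction and tandem MS; viability by MTT (570/650 nm); cytotoxic chemicals diluted and re-tested.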

[14] = CEETOX_H295R_DOC: CeeTox H295R High-throughput Steroidogenesis Assay for DOC (AID 2283439; active = hit-call score of the fitted dose curve at least 0.9, where 1 is the maximum; inactive = score below 0.9); conditions: actives raise or lower the signal
Summary of the method: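 H295R, fsk 10 uM ×48 h pre, cmpd ×48 h (0.1% DMSO). Media → MTBE extr. → LC-MS/MS, DOC. Bidirectional fit vs DMSO; MTT viability same wells, re-test diluted if <70%.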

[15] = molecular target: human Dopamine Transporter (DAT), SLC6A3 (gene 6531) (UniProt Q01959); assay: NVS_TR_hDAT: NovaScreen (NVS) Transporter Assay for human Dopamine Transporter (DAT) (AID 2283374);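 note: activity means loss of bound radioligand signal relative to DMSO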
Summary of the method: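 Extracted human SLC6A3 protein incubated 1 h with radioligand and test chemical; bound fraction separated on filters and counted. Single 25 uM duplicate screen preceded concentration-response follow-up; positive and negative controls on every plate.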

[16] = molecular target: human Norepinephrine Transporter (NET), SLC6A2 (gene 6530) (UniProt P23975); assay: NVS_TR_hNET: NovaScreen (NVS) Transporter Assay for human Norepinephrine Transporter (NET) (AID 2283377);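 note: cell-free membrane protein extracted from CHO cells expressing human NET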
Summary of the method: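 In this cell-free binding screen, chemicals at 25 uM (duplicate) compete with a radioligand for CHO-derived human NET over 1 hour, with filter-based radiodetection.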

[17] = molecular target: Agonist Androgen Response Element (ARE), AR (gene 367) (UniProt P10275); assay: OT_AR_ARELUC_AG_1440: Odyssey Thera (OT) 24-hour CHO-K1 Luciferase Assay for Agonist Androgen Response Element (ARE) (AID 2283379)
Summary of the method: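 Luminescence increase above DMSO, read after a 24 h compound treatment of CHO-K1 cells expressing an androgen response element luciferase reporter, gives the single primary endpoint; concentration-response fitting used the positive direction.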

[18] = molecular target: Estrogen receptor beta (Homo sapiens) (UniProt Q92731); assay: OT_ER_ERbERb_1440: Odyssey Thera (OT) 24-hour HEK293T Protein-Complementation Assay for Estrogen Receptor-beta/-beta Homodimer (AID 2283380);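 note: fluorescence gain from ER beta LBD homodimer complementation read by laser scanning cytometry; scored as signal increase over DMSO baseline for both agonists and antagonists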
Summary of the method: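 HEK293T cells stably expressing human ER-beta LBD (aa 310-547) PCA homodimer pair, dosed 24 h; formaldehyde-fixed, Draq5-stained. Readout: increase in nuclear (agonist) or nuclear plus cytoplasmic (antagonist) fluorescence intensity versus DMSO, gain-of-signal fitting.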

[19] = CEETOX_H295R_ANDR: CeeTox H295R High-throughput Steroidogenesis Assay for Androstenedione (ANDR) (AID 2283436; active = hit-call score of the fitted dose curve at least 0.9, where 1 is the maximum; inactive = score below 0.9;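 note: human H295R adrenal cells exposed for 48 h with androstenedione measured in medium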); conditions: actives raise or lower the signal
Summary of the method: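 Steroidogenesis in H295R adrenal cells after 48 h dosing; androstenedione quantified by LC-MS/MS, with DMSO as negative control and baseline for bidirectional curve fitting.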

Measured: AC50

Chain of Retinoic acid receptor RXR-alpha (Homo sapiens) (P19793 whole entry, looked up, the tested form may be a part): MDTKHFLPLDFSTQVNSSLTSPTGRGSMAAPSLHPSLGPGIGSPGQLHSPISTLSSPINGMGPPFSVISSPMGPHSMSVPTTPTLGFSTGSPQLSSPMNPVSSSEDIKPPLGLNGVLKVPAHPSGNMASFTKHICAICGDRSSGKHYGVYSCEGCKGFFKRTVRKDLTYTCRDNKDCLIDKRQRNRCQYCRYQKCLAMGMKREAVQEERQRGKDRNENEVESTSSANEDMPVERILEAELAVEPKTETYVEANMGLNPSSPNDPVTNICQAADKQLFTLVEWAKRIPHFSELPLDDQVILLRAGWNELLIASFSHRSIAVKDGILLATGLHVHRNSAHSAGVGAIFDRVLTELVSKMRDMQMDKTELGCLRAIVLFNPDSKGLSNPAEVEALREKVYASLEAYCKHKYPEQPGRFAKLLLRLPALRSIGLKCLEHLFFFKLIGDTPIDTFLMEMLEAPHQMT
Chain of Estrogen receptor (Homo sapiens) (P03372 whole entry, looked up): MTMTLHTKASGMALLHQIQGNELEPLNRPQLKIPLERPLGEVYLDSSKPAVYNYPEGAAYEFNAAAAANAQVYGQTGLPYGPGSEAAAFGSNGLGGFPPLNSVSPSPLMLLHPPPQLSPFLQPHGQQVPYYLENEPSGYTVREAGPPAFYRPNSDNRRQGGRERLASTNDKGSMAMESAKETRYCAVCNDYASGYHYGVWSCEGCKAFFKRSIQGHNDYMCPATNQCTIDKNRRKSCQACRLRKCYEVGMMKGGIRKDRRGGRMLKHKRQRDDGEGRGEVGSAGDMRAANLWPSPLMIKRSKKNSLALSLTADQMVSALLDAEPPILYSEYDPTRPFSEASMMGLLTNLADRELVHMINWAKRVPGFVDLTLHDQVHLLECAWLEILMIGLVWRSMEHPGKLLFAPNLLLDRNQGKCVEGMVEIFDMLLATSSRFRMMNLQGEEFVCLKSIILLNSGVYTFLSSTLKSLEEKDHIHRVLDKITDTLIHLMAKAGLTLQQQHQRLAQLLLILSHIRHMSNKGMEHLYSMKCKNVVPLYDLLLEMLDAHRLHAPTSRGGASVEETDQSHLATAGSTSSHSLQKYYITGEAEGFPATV
Chain of Estrogen receptor beta (Homo sapiens) (Q92731 whole entry, looked up, the tested form may be a part): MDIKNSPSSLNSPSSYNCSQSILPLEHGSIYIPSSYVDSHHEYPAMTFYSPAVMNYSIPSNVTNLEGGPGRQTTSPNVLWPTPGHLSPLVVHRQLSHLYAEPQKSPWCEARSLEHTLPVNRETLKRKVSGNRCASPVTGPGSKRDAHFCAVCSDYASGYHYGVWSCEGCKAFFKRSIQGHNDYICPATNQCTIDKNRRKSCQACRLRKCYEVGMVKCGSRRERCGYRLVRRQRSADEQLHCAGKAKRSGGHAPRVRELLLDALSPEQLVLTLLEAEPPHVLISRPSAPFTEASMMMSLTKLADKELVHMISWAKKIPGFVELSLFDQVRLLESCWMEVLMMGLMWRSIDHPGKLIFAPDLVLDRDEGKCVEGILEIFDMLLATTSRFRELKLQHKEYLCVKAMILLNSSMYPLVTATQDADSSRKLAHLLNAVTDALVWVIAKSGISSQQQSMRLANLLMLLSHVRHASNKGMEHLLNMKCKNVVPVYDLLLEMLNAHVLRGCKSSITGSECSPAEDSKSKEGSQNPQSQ
Chain of Bile acid receptor (Homo sapiens) (Q96RI1 whole entry, looked up): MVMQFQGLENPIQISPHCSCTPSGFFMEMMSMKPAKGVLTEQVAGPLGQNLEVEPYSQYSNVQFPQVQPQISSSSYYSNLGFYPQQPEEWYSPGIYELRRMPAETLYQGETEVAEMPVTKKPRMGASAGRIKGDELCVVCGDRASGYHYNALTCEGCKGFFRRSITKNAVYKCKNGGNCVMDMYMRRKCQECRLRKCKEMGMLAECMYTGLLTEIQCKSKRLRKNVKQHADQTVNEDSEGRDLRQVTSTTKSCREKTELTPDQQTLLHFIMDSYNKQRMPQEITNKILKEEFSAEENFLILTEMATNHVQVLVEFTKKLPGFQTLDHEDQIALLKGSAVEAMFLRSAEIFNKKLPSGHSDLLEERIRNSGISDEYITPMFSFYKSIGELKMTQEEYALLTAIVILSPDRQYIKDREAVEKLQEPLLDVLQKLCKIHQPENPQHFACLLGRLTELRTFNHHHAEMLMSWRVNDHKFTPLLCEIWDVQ
Chain of Peroxisome proliferator-activated receptor gamma (Homo sapiens) (P37231 whole entry, looked up, the tested form may be a part): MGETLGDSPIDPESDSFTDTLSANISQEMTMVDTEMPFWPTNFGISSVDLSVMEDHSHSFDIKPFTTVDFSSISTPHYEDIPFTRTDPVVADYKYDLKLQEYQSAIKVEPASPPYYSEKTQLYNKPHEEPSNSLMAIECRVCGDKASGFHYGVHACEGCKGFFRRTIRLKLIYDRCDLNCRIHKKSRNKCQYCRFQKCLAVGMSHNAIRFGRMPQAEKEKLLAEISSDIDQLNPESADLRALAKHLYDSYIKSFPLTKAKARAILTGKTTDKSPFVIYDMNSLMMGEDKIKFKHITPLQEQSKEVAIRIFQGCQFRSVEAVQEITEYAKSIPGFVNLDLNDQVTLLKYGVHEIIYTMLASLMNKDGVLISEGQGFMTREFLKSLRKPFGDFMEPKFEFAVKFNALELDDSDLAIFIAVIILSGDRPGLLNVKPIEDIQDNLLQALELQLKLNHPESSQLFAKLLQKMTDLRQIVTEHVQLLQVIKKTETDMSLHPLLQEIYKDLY
Chain of mouse Estrogen Receptor alpha (Era), Esr1 (gene 13982) (P19785 whole entry, looked up): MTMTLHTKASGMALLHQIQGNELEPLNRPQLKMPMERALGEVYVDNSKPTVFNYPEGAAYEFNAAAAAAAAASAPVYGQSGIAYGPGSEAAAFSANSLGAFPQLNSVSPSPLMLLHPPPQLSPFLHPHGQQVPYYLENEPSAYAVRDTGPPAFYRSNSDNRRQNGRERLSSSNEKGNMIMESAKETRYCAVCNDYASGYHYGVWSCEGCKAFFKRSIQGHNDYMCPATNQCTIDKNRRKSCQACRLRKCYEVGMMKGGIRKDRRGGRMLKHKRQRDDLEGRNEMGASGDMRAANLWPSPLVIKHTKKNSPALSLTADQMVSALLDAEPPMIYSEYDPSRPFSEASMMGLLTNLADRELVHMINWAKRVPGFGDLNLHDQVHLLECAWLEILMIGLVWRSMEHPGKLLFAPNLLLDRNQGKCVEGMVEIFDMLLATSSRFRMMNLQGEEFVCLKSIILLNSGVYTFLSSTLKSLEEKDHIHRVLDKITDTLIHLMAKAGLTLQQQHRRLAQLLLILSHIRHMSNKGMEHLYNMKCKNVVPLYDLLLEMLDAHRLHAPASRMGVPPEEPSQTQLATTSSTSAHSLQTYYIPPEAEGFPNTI
Chain of human Dopamine Transporter (DAT), SLC6A3 (gene 6531) (Q01959 whole entry, looked up): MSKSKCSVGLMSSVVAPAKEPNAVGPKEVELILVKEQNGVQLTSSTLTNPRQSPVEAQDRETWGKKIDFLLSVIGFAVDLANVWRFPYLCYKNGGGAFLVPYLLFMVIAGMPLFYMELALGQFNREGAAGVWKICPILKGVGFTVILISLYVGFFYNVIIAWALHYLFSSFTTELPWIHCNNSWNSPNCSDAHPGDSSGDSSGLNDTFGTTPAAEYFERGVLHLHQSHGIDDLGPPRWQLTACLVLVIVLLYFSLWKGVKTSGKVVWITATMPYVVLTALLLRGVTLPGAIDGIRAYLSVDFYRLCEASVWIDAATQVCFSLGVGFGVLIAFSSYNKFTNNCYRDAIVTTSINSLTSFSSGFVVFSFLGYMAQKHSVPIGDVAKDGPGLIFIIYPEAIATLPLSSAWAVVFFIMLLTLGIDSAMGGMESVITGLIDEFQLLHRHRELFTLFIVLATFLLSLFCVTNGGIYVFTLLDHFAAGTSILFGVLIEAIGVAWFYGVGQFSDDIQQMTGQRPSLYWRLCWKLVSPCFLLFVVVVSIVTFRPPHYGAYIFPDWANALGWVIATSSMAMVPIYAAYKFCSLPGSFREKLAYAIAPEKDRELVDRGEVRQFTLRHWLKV
Chain of Agonist Androgen Response Element (ARE), AR (gene 367) (P10275 whole entry, looked up): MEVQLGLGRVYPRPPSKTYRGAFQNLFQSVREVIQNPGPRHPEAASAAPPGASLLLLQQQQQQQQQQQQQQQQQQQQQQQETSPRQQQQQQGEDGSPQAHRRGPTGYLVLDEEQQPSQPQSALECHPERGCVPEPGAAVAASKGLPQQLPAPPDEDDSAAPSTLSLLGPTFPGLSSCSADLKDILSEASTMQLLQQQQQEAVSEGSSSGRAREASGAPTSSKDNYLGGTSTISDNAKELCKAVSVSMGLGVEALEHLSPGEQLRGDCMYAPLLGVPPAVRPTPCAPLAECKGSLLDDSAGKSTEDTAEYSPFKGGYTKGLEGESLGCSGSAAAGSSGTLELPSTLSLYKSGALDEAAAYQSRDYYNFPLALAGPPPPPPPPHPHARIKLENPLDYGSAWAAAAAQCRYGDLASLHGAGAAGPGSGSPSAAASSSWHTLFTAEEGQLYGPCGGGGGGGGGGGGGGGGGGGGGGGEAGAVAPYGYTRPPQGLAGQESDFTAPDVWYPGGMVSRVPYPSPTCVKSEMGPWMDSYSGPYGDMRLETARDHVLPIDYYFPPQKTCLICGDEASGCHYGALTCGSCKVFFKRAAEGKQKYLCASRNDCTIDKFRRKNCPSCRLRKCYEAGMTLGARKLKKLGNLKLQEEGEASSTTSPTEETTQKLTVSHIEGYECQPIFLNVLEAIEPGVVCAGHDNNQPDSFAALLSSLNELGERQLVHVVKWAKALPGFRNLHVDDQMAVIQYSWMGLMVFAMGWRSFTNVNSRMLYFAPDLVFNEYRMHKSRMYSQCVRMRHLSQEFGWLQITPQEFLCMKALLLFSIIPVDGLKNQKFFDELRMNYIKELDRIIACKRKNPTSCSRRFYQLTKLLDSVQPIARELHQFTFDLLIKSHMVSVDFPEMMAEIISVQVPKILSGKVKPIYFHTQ

Nc1ccn([C@@H]2O[C@H](CO)[C@@H](O)[C@@H]2O)c(=O)n1
active: [3] 62.2 µM
inactive: [1] | [2] | [4] | [5] | [6] | [7] | [8] | [9] | [10] | [11] | [12] | [13] | [14]

CCOC(N)=O
inactive: [1] | [2] | [3] | [6] | [7]

CCCCC(CC)C(=O)OCCOCCOCCOC(=O)C(CC)CCCC (stereo not drawn)
inactive: [15] | [16] | [1] | [17] | [18] | [2] | [3] | [6] | [7] | [8] | [9] | [10] | [11] | [19] | [12] | [13] | [14]

Cc1cccc(O)c1C
inactive: [1] | [18] | [2] | [3] | [4] | [5] | [8] | [9]

OCc1ccccc1
inactive: [15] | [17] | [18] | [2] | [3] | [6] | [7] | [8] | [9]
